# ERK EGF inh: inhibitors of EGF-stimulated ERK signaling pathway; Potency, µM (doses to about 11.5 µM), without a hit: at the highest dose activity change, negative = inhibition, actives largely listed as inhibitors; actives 0.41% (n = 130,000); HEK293-V1b, EGF-stimulated phospho-ERK AlphaScreen;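 also: plate controls were stimulated vehicle wells for no effect and unstimulated vehicle basal for full effect; nearly all actives have a fitted effect of over 55% in size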
#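 HEK293 cells stably expressing V1b receptor, serum-reduced (1% FBS) overnight, pretreated 30 min with compound, then stimulated 5 min with 25 nM EGF; phospho-ERK detected by AlphaScreen SureFire. AC50 from Hill fits, normalized to DMSO and EGF.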
# NPSR antag: antagonists of human neuropeptide S receptor cAMP signaling; CHO-NPSR cells, cAMP TR-FRET, antagonist mode; Q6W5P4; Potency, µM (titrated, usually from 38.3 µM), inactives show top-dose activity change, negative = inhibition, actives largely listed as inhibitors; actives 1% (n = 220,000); also: nearly all actives have a fitted effect of over 50% in size
# Target sequence (Q6W5P4 whole entry, looked up): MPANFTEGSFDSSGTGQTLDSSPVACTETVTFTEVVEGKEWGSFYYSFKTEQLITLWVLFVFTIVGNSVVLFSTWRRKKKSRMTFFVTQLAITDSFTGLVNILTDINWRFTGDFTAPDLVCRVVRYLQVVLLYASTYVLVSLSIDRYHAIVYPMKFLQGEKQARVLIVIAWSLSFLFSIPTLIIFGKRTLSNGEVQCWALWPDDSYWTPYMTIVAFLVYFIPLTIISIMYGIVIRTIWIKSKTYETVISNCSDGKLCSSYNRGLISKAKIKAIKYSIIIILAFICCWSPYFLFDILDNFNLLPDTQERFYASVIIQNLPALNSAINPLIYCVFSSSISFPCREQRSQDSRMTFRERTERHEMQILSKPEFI
# The depositor's hits bear a star; ? = inconclusive; nt = no result shown; ! = a repeat was not active; [ ] = another dose, or the depositor's remark. The sample as a whole holds a higher share of hits than the screen did. Calls follow the shape of the dose curve; as a rule, active = well fitted curve in the direction sought with a large enough effect; inconclusive = small, poorly fitted or top-dose-only effect, or another doubt; inactive = no such curve, though single readings can be large; an effect the other way counts as inactive or inconclusive. Unless noted, % is scaled to controls: 0 for no effect and ±100 for the full control effect; potency is read from the fitted curve at half-maximal effect.
SMILES,ERK EGF inh,NPSR antag
CCCCOc1ccc(-c2c(C(=O)Nc3ccccc3)c(C)[nH]c(=S)c2C#N)cc1,2.6%,10µM*
Cn1cc(/C=C2\SC(=O)N(c3ccccc3)C2=O)c2ccccc21,12.9%,12.7%
C=C1CC[C@H](O)C/C1=C/C=C1\CCC[C@]2(C)[C@H]1CC[C@H]2[C@@H](C)/C=C\[C@@H](C)C(C)C,-7.8%[25.7 µM],nt
Cc1cccc(NC(=O)c2cc([N+](=O)[O-])ccc2N2CCCCC2)n1,?,10µM*
COc1ccc(C(=O)/C=C/c2ccc(N3CCCCC3)c([N+](=O)[O-])c2)cc1,31.6µM*,-36.1%
O=C(CCl)N(c1ccccc1)c1c[nH]c2ccccc12,nt,-28.6%[46.1 µM]
Cc1cc(C)n(-c2ccc(Cl)c(C(=O)O)c2)n1,-2.8%,18.1%
CC1CCc2c(nc3sc4c(c3c2N)CCCC4)C1 (stereo not drawn),2.2%,-33.5%
CCOC(=O)c1sc(=NC(=O)COc2ccc(Cl)cc2)n(C)c1C,1.7%,-27.8%
Cc1ccc(-c2cc3cccc[n+]3cc2-c2ccc(C)cc2)cc1,1.8%,-1.0%
O=C(NCC(c1cccnc1)N1CCN(c2ccc(F)cc2)CC1)c1ccco1 (stereo not drawn),-3.6%[57.5 µM],-22.2%
O=[N+]([O-])c1ccc(/C=N/Nc2nc(N3CCCCC3)nc(N3CCCCC3)n2)cc1,-9.9%,?
COc1ccc(/C=N/NC(=O)c2cccnc2)cc1COc1ccc([N+](=O)[O-])cc1,22.4µM*,-3.5%
CCOC(=O)c1c(-c2cccc([N+](=O)[O-])c2)csc1NC(=O)C1CCCCC1,3.8%,10µM*
CC(C)(C)OC(=O)N/N=C/c1cccn1-c1ccc([N+](=O)[O-])cc1,?,16.8%
Cn1c(-[n+]2c(-c3ccccc3)cc(-c3ccccc3)cc2-c2ccccc2)nc2cc([N+](=O)[O-])ccc21,nt,10µM*
O=[N+]([O-])c1ccccc1/C=C\C=N\N1CCN(c2ccccc2)CC1,?,-25.6%
CCSC(=Nc1ccccc1)Nc1ccccc1,3.9%,-14.9%
COc1ccc(CC2(C)OC(c3ccc(C)c([N+](=O)[O-])c3)=NN2C(C)=O)cc1 (stereo not drawn),-2.9%[57.5 µM],?
CC(=O)Nc1ccc(/C=N/Nc2nc3ccccc3[nH]2)cc1,4.6%,-15.9%
CC(C)CC(NS(=O)(=O)c1ccc2c(c1)oc(=O)n2C)C(=O)NCc1cccnc1 (stereo not drawn),nt,9.3%[46.1 µM]
COc1ccccc1-c1cc(=O)c2cccc(OC)c2o1,24.3%,nt
Oc1ccc2ccccc2c1N=Nc1ccc(F)cc1,12.6µM*,2.5%
O=C(c1ccco1)N1CCN(c2ncnc3c2[nH]c2ccc(Cl)cc23)CC1,12.5%,8.2%
O=C(CSc1nnc2ccccn12)NNC(=O)c1ccc(Br)cc1,3.8%,8.9%
SMILES,ERK EGF inh,NPSR antag
Nc1c(C(=O)Nc2nc3ccccc3s2)sc2nc(-c3cccs3)ccc12,nt,10µM*
O=C(c1cccs1)N1CCc2c([nH]c3ccccc23)C1c1ccccn1 (stereo not drawn),-8.8%[57.5 µM],?
O=C1C=C(c2ccccc2)C(=O)N1Nc1ccccc1,nt,12.6µM*
Cc1oc(-c2cccc3ccccc23)nc1CN1CCN(c2ncnc3ccccc23)CC1,31.6µM*,-50.5%
CS(=O)(=O)Nc1ccc(C2=NN(C(=O)c3ccco3)C(c3ccccc3F)C2)cc1 (stereo not drawn),33.5%,-28.3%
Cc1ccc(S(=O)(=O)N(C)c2c(C)ccc(S(=O)(=O)NC(C)(C)C)c2C)cc1,1.4%,51.2%
S=C(Nc1ccccn1)c1ccccn1,7.7%[57.5 µM],2µM*
CC(=O)N1CCN(c2nc(-c3ccco3)c3c(c2C#N)CC(C)(C)SC3)CC1,nt,-15.7%[46.1 µM]
CN(C=[N+](C)C)c1cccc2c1C(=O)c1ccccc1C2=O,17.8µM*,6.0%[46.1 µM]
N#CCC(=O)N/N=C/c1cc(-c2ccccc2)n(-c2ccc(Cl)cc2)c1-c1ccccc1,0.1%,-41.5%
O=C(N/N=C/c1ccc2c(c1)OCO2)c1cc2ccccc2o1,-8.3%[57.5 µM],3.7%
COC(=O)c1cn(-c2ccccc2)nc1-c1ccc(OC)cc1,5.5%,-19.1%
C=CC[n+]1ccc(/C=C2\C=Cc3cc(C)ccc3N2CC)c2ccccc21,14.1µM*,?
Cc1ccccc1CSCC(Nc1ccc(C(=O)O)cc1[N+](=O)[O-])C(=O)O (stereo not drawn),nt,-3.1%[46.1 µM]
COc1ccccc1/C=C/C=N\N1CCN(Cc2ccccc2Cl)CC1,17.8µM*,-27.2%
COc1ccc(S(=O)(=O)N2CCOC2CNC(=O)C(=O)NCCc2c[nH]c3ccccc23)cc1C (stereo not drawn),-6.6%,8.7%
COc1ccc(N2C(=O)c3ccccc3NC2c2ccc(OC)c(COc3ccccn3)c2)cc1 (stereo not drawn),6.2%,-3.1%[46.1 µM]
Cc1ccc(NCC(=O)c2ccccc2)cc1Cl,nt,5.2%[46.1 µM]
COc1ccc(/C=C(/C(=O)c2ccc(Cl)cc2Cl)n2cncn2)cc1,nt,-17.6%[46.1 µM]
CC(C)CC(=O)/C(=C\c1ccc(Cl)cc1Cl)n1cncn1,28.2µM*,-5.8%
CC(C)C(=O)NC(=S)/C=C1/N(C)c2ccccc2C1(C)C,?,-19.6%
CC1(C)Cc2c(C#N)c(N3CCN(C(=O)c4ccco4)CC3)nc(-c3ccco3)c2CS1,12.2%,10µM*
Cc1nc(NC2CCCCC2)c2nc(-c3ccccc3)n(CCCN3CCOCC3)c2n1,6.2%,nt
Cc1c(C(=O)N2CCCCC2)nn(-c2ccc(Cl)cc2)c(=O)c1C#N,-2.3%,1.4%
CCOC(=O)c1c(CSC(=N)N)n(-c2ccc(C)cc2)c2cc(Br)c(OC(C)=O)cc12,nt,10µM*
SMILES,ERK EGF inh,NPSR antag
Cc1ccc(NC(=O)c2cc([N+](=O)[O-])ccc2N2CCCC2)cc1,5.1%,-37.4%
CCOc1ccccc1-n1c(=O)c2ccccc2c2ccccc2c1=O,-4.3%,0.1%
Cc1nnc(N(CCC#N)CCC#N)s1,nt,14.5%[46.1 µM]
O=C1CSC(c2ccccn2)N1c1ccc(C(F)(F)F)cc1 (stereo not drawn),-0.6%[57.5 µM],5.5%
C/C(CC(=O)Nc1ccc(Cl)cn1)=N\NC(=O)Cc1cccs1,-0.7%[57.5 µM],-12.1%
O=c1cc(N2CCCCC2)c(-c2ccccc2)n[nH]1,-5.5%,21.0%
Cc1ccc(C(=O)NC(=S)/C=C2\N(C)c3ccccc3C2(C)C)cc1,25.1µM*,-17.9%
COc1ccc(-c2nn(-c3ccccc3)cc2C(=O)n2nnc3ccccc32)cc1,nt,10µM*
N/C(=N\OC(=O)c1ccc(Br)o1)c1ccccn1,2.2%[57.5 µM],13.1%
O=S(=O)(c1ccc2c(c1)C(=NO)c1cc(S(=O)(=O)N3CCCCC3)ccc1-2)N1CCCCC1,nt,2µM*
Oc1[nH]c2ccccc2c1N=NC(=S)NCC1CCCO1 (stereo not drawn),5.2%,-25.9%
S=C(NCc1ccco1)N/N=C/c1ccccc1Cl,0.1%,-14.4%
CC1=NN(c2ccc(Cl)c(C(=O)O)c2)C(=O)/C1=C\c1ccc(-c2ccc(C(=O)O)cc2)o1,-6.0%,-9.3%
O=c1cc(N2CCCCC2)c(-c2ccccc2)nn1Cc1c(Cl)cccc1Cl,nt,10µM*
CCN(CC)C(=O)c1cc(Cl)ccc1NC(=O)c1ccco1,-18.3%[57.5 µM],11.9%

# Source: PubChem BioAssay
